Laboratory results published in publication PMC7826789 (International Journal of Molecular Sciences, 2021).

Tests used:
Conditions in all cases: Compound Concentration (nM):1000
[1] = tested on: ABL1(Q252H)-phosphorylated
[2] = tested on: ABL1(T315I)-nonphosphorylated
[3] = tested on: ABL1(T315I)-phosphorylated
[4] = tested on: ABL1(Y253F)-phosphorylated
ABL1-nonphosphorylated = tested on: ABL1-nonphosphorylated
ABL1-phosphorylated = tested on: ABL1-phosphorylated
ABL2 = tested on: ABL2
ACVR1B = tested on: ACVR1B
ACVR1 = tested on: ACVR1
ACVR2A = tested on: ACVR2A
ACVR2B = tested on: ACVR2B
ACVRL1 = tested on: ACVRL1
ADCK3 = tested on: T1, ADCK3
T1 construct: gene CABC1

ADCK4 = tested on: ADCK4
AKT1 = tested on: AKT1
AKT2 = tested on: AKT2
AKT3 = tested on: AKT3
ALK(C1156Y) = tested on: ALK(C1156Y)
ALK(L1196M) = tested on: ALK(L1196M)
ALK = tested on: ALK
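Further: KINOMEscan scanMAX binding as percent activity remaining versus control; lower means stronger binding.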

SMILES	Percent Control [1] [%]	Percent Control [2] [%]	Percent Control [3] [%]	Percent Control [4] [%]	Percent Control (ABL1-nonphosphorylated) [%]	Percent Control (ABL1-phosphorylated) [%]	Percent Control (ABL2) [%]	Percent Control (ACVR1B) [%]	Percent Control (ACVR1) [%]	Percent Control (ACVR2A) [%]	Percent Control (ACVR2B) [%]	Percent Control (ACVRL1) [%]	Percent Control (ADCK3) [%]	Percent Control (ADCK4) [%]	Percent Control (AKT1) [%]	Percent Control (AKT2) [%]	Percent Control (AKT3) [%]	Percent Control (ALK(C1156Y)) [%]	Percent Control (ALK(L1196M)) [%]	Percent Control (ALK) [%]
CCn1c(-c2nonc2N)nc2c(C#CC(C)(C)O)nc(OCCNC)cc21.Cl [GSK949675]	96	87	100	91	97	78	100	100	100	100	99	100	100	100	3.7	3.1	0.2	95	100	85
COc1cc2ncnc(Nc3ccc4c(cnn4Cc4ccccc4)c3)c2cc1OC.Cl [GW282449A]	100	100	100	100	90	100	100	100	100	100	100	97	100	100	100	100	100	96	100	93
COc1cc(C=NNc2ncnc3c2cnn3-c2ccccc2)ccc1O [GW513184X]	13	37	35	26	31	23	55	53	22	68	82	67	95	0	100	100	100	100	100	100
COc1cc2ncn(-c3cc(O[C@H](C)c4ccccc4Cl)c(C(N)=O)s3)c2cc1OC [GSK237701A]	76	51	39	83	59	81	73	100	100	100	100	100	100	83	100	88	100	100	94	79
NS(=O)(=O)c1ccc(N/N=C2\C(=O)Nc3ccc(C(=O)NCc4ccncc4)cc32)cc1 [GW300657X]	72	97	98	82	79	77	100	100	100	100	100	100	87	100	82	100	100	83	82	77
NS(=O)(=O)c1ccc(N/N=C2\C(=O)Nc3ccc(Cl)cc32)cc1 [GW280670X]	100	100	100	100	93	100	100	100	100	100	100	100	100	100	100	100	100	100	100	100
COc1cccc(-c2c[nH]c3c(N/N=C/c4ccncc4)ncnc23)c1 [GW814408X]	1.1	50	48	0.5	1.2	0.3	11	42	17	75	71	59	100	36	100	100	100	97	99	100
CN(C)c1cc2c(Nc3ccc4c(cnn4Cc4ccccc4)c3)ncnc2cn1 [GW282974X]	66	74	100	65		54	95	100	87	100	100	87	98	100	79	100	100	97	94	100
Cl.O=C(Nc1ccc(Oc2ccc3[nH]c(NC(=O)c4ccccc4)nc3c2)cc1)Nc1cc(C(F)(F)F)ccc1F [GW709042A]	94	12	31	69	9.8	60	26	100	100	100	100	100	100	100	90	100	100	84	92	73
COc1cc(/C=N/Nc2ncnc3[nH]ncc23)ccc1O [GW578748X]	1.6	79	24	1.1	3.1	1.2	68	100	83	50	40	67	100	100	100	100	100	82	75	98
Nc1ncnc2occ(-c3ccc(NC(=O)Nc4cc(C(F)(F)F)ccc4F)cc3)c12 [GW770249X]	92	0	9.1	72	0.7	56	41	100	100	100	100	100	100	100	100	100	100	41	74	36
COC(=O)Nc1nc2ccc(Oc3ccc(NC(=O)Nc4cc(C(F)(F)F)ccc4F)cc3)cc2s1.Cl [GW693917A]	32	5.1	6.7	15	3.1	13	2.6	100	89	100	100	65	100	75	84	100	100	89	87	100
NS(=O)(=O)c1ccc(N/N=C2\C(=O)Nc3ccc(C(=O)NCCc4c[nH]cn4)cc32)cc1 [GW300660X]	100	100	86	100	100	91	100	100	100	100	100	100	100	100	100	100	100	92	91	100
O=C1Nc2ccc(C(=O)c3ccco3)cc2C1=Cc1cc(Cl)c(O)c(Cl)c1 [GW406108X]	88	96	78	83	87	76	100	100	89	92	86	100	90	99	100	100	100	76	86	89
COc1cccc(-n2ncc3c(N/N=C/c4ccncc4)ncnc32)c1 [GW784752X]	1.7	59	27	1.6	7	1.8	54	54	5.4	81	81	3.7	100	31	100	100	100	95	91	87
CC(C)COC(=O)c1ccc2c(c1)/C(=C/Nc1ccc(S(N)(=O)=O)cc1)C(=O)N2 [GW416981X]	100	100	73	100	100	100	100	100	100	100	100	100	100	100	100	100	100	93	94	100
Cl.O=C(Nc1ccc(Oc2ccc3[nH]c(NC(=O)c4ccco4)nc3c2)cc1)Nc1cc(C(F)(F)F)ccc1F [GW683134A]	58	6.2	9.2	17	7.9	21	3.2	82	100	100	100	76	100	100	100	100	100	92	92	88
Cc1cc(O)cc(C)c1/C=C/c1cncc(C(N)=O)c1 [GW435821X]	13	100	85	8.8	25	14	47	89	7.3	14	7.1	2.6	100	100	96	100	100	96	88	100
COc1ccc2[nH]c3c4[nH]c5ccc(OC)cc5c4c4c(c3c2c1)C(=O)NC4=O [GW296115X]	36	44	94	53	58	57	82	100	77	58	44	100	100	75	72	84	98	25	70	55
CC1=C(C(=O)Nc2ccc3[nH]ncc3c2)C(c2ccc3ccccc3c2)CC(=O)N1 (stereo not drawn) [GSK270822A]	84	48	76	79	54	80	100	97	93	100	86	100	100	100	17	100	100	72	77	68
